Reference: PubChem BioAssay (NCATS)
Results filed as inconclusive are left out. Where a call stands in place of a potency, no number is given. A number with no mark means an inactive call. Activity calls are given as the source filed them. Calls follow the shape of the dose curve; as a rule, active = well fitted curve in the direction sought with a large enough effect; inconclusive = small, poorly fitted or top-dose-only effect, or another doubt; inactive = no such curve, though single readings can be large; an effect the other way counts as inactive or inconclusive.

How the values were obtained:
[1] = biological target: Cytochrome P450 3A7 (Homo sapiens) (UniProt P24462); assay: Cytochrome P450 family 3 subfamily A member 7 (CYP3A7) small molecule antagonists: luciferase biochemical qHTS assay (AID 1963596); conditions: P450-Glo CYP3A7 enzyme luminescence, 1 h; series mostly up to 57.4 µM; also: nearly all actives have a fitted effect of over 40% in size; also: potency is read from the fitted curve at half-maximal effect
Cytochrome P450 3A7 (Homo sapiens), sequence (P24462 whole entry, looked up): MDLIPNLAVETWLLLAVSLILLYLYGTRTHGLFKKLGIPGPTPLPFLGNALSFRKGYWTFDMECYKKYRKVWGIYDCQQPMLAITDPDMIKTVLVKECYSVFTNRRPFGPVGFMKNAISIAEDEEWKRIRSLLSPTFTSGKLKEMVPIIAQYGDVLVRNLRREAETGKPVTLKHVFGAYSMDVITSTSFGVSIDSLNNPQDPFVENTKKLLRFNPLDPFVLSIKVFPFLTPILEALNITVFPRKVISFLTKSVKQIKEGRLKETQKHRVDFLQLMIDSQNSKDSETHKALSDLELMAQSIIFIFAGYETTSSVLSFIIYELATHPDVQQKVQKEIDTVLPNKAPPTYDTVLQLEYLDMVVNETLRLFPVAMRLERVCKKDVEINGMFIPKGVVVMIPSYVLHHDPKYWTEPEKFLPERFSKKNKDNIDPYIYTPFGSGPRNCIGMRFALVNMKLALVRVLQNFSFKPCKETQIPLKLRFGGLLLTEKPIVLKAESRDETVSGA
In short: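 Recombinant CYP3A7 P450-Glo luminescent assay: enzyme-proluciferin substrate mix preincubated with compound 10 min at room temperature, reaction started with NADPH regeneration system for 1 h. Luciferin detected by luminescence; ketoconazole as positive control.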

[2] = Cellular viability qHTS for adrenocortical cancer (ACC) cell line SW-13 (AID 1963989); conditions: SW-13 ACC cells viability, CellTiter-Glo, 48 h; activity (max response): stronger effect = lower value;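 also: cells grown in serum-free medium with ITS supplement; nearly all actives have a fitted effect of over 65% in size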
In short: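 IC50 and maximal-response values come from four-parameter logistic fits of titration data. SW-13 cells in serum-free medium received compounds (up to 46 uM final) for 48 h before CellTiter-Glo luminescence.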

[3] = Cellular viability qHTS for adrenocortical cancer (ACC) cell line NCI-H295R (AID 1963990); conditions: CellTiter-Glo ATP luminescence, 48 h; series mostly up to 46.1 µM; also: nearly all actives have a fitted effect of over 60% in size
In short: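 Adrenocortical carcinoma cells, suspended at 300 000 cells/mL in serum-free DMEM plus ITS, rested overnight before pin transfer of compound. After two days' incubation, ATP-dependent luminescence was recorded and curve-fitted.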

| Structure (SMILES) | Potency [1] | activity (max response) [2] [%] | Potency [3] |
| --- | --- | --- | --- |
| N#Cc1cccc(-c2c[nH]c3ncnc(N4CCOCC4)c23)c1 | inactive | 9.94 | inactive |
| CO[C@@H]1[C@@H](O[C@@H]2O[C@H](C)[C@@H](O[C@H]3C[C@@](C)(O)[C@@H](O)[C@H](C)O3)[C@H](N(C)C)[C@H]2O)[C@@H](CC=O)C[C@@H](C)[C@@H](O[C@@H]2CC[C@H](N(C)C)[C@@H](C)O2)/C=C/C=C/C[C@@H](C)OC(=O)C[C@H]1OC(C)=O | inactive | -1.59 | inactive |
| CCN(CC)CCNC(=O)c1cc(Cl)c(N)cc1OC | inactive | -0.158 | inactive |
| CCO/C([O-])=N/c1c[n+](N2CCOCC2)no1 | inactive | -2.98 | inactive |
| Nc1ncnc2c1ncn2Cc1c(F)cccc1Cl | inactive | 6.36 | inactive |
| O=C(CCCCC(=O)Nc1c(I)cc(I)c(C(=O)O)c1I)Nc1c(I)cc(I)c(C(=O)O)c1I | inactive | 10.3 | inactive |
| C=CCN1C[C@H](C(=O)N(CCCN(C)C)C(=O)NCC)C[C@@H]2c3cccc4[nH]cc(c34)C[C@H]21 | inactive | 3.88 | inactive |
| CC(CN(C)C)C(C)(O)Cc1ccc(Cl)cc1 (stereo unspecified) | inactive | 6.59 | inactive |
| CC(C)(Oc1ccc(Cl)cc1)C(=O)O | inactive | -3.02 | inactive |
| COc1cc2c3cc1Oc1cc(ccc1O)C[C@@H]1c4c(cc(OC)c(O)c4Oc4ccc(cc4)C[C@@H]3N(C)CC2)CC[N+]1(C)C | inactive | -1.9 | inactive |
| CC(=O)O[C@H]1C[C@@H]2CC[C@@H]3[C@H](CC[C@@]4(C)[C@H]3C[C@H]([N+]3(C)CCCCC3)[C@@H]4OC(C)=O)[C@@]2(C)C[C@@H]1N1CCCCC1 | inactive | 0.69 | inactive |
| CC(C)NCC(O)c1ccc2ccccc2c1 (stereo unspecified) | inactive | 8.99 | inactive |
| NC(=O)N[C@@H](CCC(=O)O)C(=O)O | inactive | 9.08 | inactive |
| CO[C@@]1(NC(=O)Cc2cccs2)C(=O)N2C(C(=O)O)=C(COC(N)=O)CS[C@@H]21 | inactive | 12.4 | inactive |
| Oc1cn2c(n1)Nc1ccc(Cl)c(Cl)c1C2 | inactive | 11.3 | inactive |
| CO/N=C(\C(=O)N[C@@H]1C(=O)N2C(C(=O)O)=C(CSc3nc(=O)c(O)nn3C)CS[C@H]12)c1csc(N)n1 | inactive | 16.1 | inactive |
| NC(=O)NC1N=C([O][Al])NC1=O (stereo unspecified) | 12.3 µM (active) | -0.662 | inactive |
| CN[C@@H](C)C(=O)N[C@H](C(=O)N1CCC[C@H]1c1nc(C(=O)c2ccc(F)cc2)cs1)C1CCCCC1 | 14.1 µM (active) | -7.41 | inactive |

| Structure (SMILES) | Potency [1] | activity (max response) [2] [%] | Potency [3] |
| --- | --- | --- | --- |
| Brc1ccccc1-c1ccccc1 | inactive | 7.98 | inactive |
| O=C(O)c1[nH]n(-c2ccc(S(=O)(=O)O)cc2)c(=O)c1N=Nc1ccc(S(=O)(=O)O)cc1 | inactive | 6.82 | inactive |
| CCN1CCC[C@H]1CNC(=O)c1c(O)c(Cl)cc(Cl)c1OC | inactive | 8.2 | inactive |
| CN1C(=O)c2ccccc2C1=O | inactive | -9.75 | inactive |
| CCCCN(CCN(CCCC)C(=O)N1CCOCC1)C(=O)N1CCOCC1 | inactive | 13.7 | inactive |
| Cc1c(C(N)=O)cc([N+](=O)[O-])cc1[N+](=O)[O-] | inactive | -7.83 | inactive |
| NCCO | inactive | 7.88 | inactive |
| OC[C@H]1O[C@@H](Oc2ccc(O)cc2)[C@H](O)[C@@H](O)[C@@H]1O | inactive | -0.0454 | inactive |
| CCCCNC(=O)NS(=O)(=O)c1ccc(N)cc1 | inactive | 0.545 | inactive |
| NCCNC(=O)c1ccc(Cl)cn1 | inactive | -2.26 | inactive |
| COC(=O)N[C@@H](C)CNc1nccc(-c2cn(C(C)C)nc2-c2cc(Cl)cc(NS(C)(=O)=O)c2F)n1 | inactive | -16 | inactive |
| NC(CO)(CO)CO | inactive | 12.7 | inactive |
| CCCCCCCCCCCCCCC[C@H](O)[C@@H](N)CO | inactive | 1.16 | inactive |
| Nc1ncnc(Nc2ccccc2)n1 | inactive | 3.3 | inactive |
| Nc1ccncc1N | inactive | -0.994 | inactive |
| NC(N)=NC(N)=NCCc1ccccc1 | inactive | -8.99 | inactive |
| O=C(Oc1ccccc1)c1cccc(C(=O)Oc2ccccc2)c1 | inactive | -1.98 | inactive |
| Cc1cccc(C(=O)O)c1O | inactive | 14.1 | inactive |
